According to PMC5540273 (PLoS ONE, 2017):
Like-named read-outs stand apart in the source and are kept apart here.

Assays:
[1] = system: FYN; settings: concentration: 1 μM, replicates: in singlicate; n = 1
[2] = system: GAK; settings: concentration: 1 μM, replicates: in singlicate; n = 1
[3] = system: T1, GCN2(Kin.Dom.2,S808G); settings: concentration: 1 μM, replicates: in singlicate; n = 1
T1 construct: gene EIF2AK4

[4] = system: GRK1; settings: concentration: 1 μM, replicates: in singlicate; n = 1
[5] = system: T2, GRK2; settings: concentration: 1 μM, replicates: in singlicate; n = 1
T2 construct: gene ADRBK1

[6] = system: T3, GRK3; settings: concentration: 1 μM, replicates: in singlicate; n = 1
T3 construct: gene ADRBK2

[7] = system: GRK4; settings: concentration: 1 μM, replicates: in singlicate; n = 1
[8] = system: GRK7; settings: concentration: 1 μM, replicates: in singlicate; n = 1
[9] = system: GSK3A; settings: concentration: 1 μM, replicates: in singlicate; n = 1
[10] = system: GSK3B; settings: n = 1
[11] = system: T4, HASPIN; settings: concentration: 1 μM, replicates: in singlicate; n = 1
T4 construct: gene GSG2

[12] = system: HCK; settings: concentration: 1 μM, replicates: in singlicate; n = 1
[13] = system: HIPK1; settings: concentration: 1 μM, replicates: in singlicate; n = 1
[14] = system: HIPK2; settings: concentration: 1 μM, replicates: in singlicate; n = 1
[15] = system: HIPK3; settings: concentration: 1 μM, replicates: in singlicate; n = 1
[16] = system: HIPK4; settings: concentration: 1 μM, replicates: in singlicate; n = 1
[17] = system: HPK1; settings: concentration: 1 μM, replicates: in singlicate; n = 1
[18] = system: HUNK; settings: concentration: 1 μM, replicates: in singlicate; n = 1
[19] = system: ICK; settings: concentration: 1 μM, replicates: in singlicate; n = 1
[20] = system: IGF1R; settings: concentration: 1 μM, replicates: in singlicate; n = 1
[21] = concentration: 1 μM, replicates: in singlicate
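Note: KINOMEscan kinase panel screen.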

Cn1cc(-c2cnc(N)c3c(-c4ccc5c(c4)CCN5C(=O)Cc4ccccc4)csc23)cn1 [GSK2593074]
%Inh [1]: 25%
%Inh [2]: 11%
%Inh [3]: 91.2%
%Inh [4]: 0%
%Inh [5]: 0%
%Inh [6]: 0%
%Inh [7]: 7%
%Inh [8]: 6%
%Inh [9]: 5%
%Inh [10, 21]: 0%
%Inh [11]: 0%
%Inh [12]: 86%
%Inh [13]: 21%
%Inh [14]: 0%
%Inh [15]: 7%
%Inh [16]: 0%
%Inh [17]: 94%
%Inh [18]: 0%
%Inh [19]: 100%
%Inh [20]: 0%

Nc1ncc(-c2cn[nH]c2)c2scc(-c3ccc4c(c3)CCN4C(=O)Cc3ccccc3)c12 [GSK2593067]
%Inh [1]: 65%
%Inh [2]: 32%
%Inh [3]: 97.8%
%Inh [4]: 10%
%Inh [5]: 0%
%Inh [6]: 0%
%Inh [7]: 0%
%Inh [8]: 0%
%Inh [9]: 2%
%Inh [10, 21]: 11%
%Inh [11]: 0%
%Inh [12]: 92.6%
%Inh [13]: 0%
%Inh [14]: 1%
%Inh [15]: 4%
%Inh [16]: 0%
%Inh [17]: 94%
%Inh [18]: 0%
%Inh [19]: 0%
%Inh [20]: 4%

CN(c1ccc2c(c1)nc(NCc1ccccc1)n2C)c1ccnc(Nc2ccc(CS(C)(=O)=O)cc2)n1.Cl [GW811603]
%Inh [1]: 69%
%Inh [2]: 0%
%Inh [3]: 0%
%Inh [4]: 0%
%Inh [5]: 35%
%Inh [6]: 8%
%Inh [7]: 33%
%Inh [8]: 16%
%Inh [9]: 0%
%Inh [10, 21]: 0%
%Inh [11]: 3%
%Inh [12]: 49%
%Inh [13]: 41%
%Inh [14]: 46%
%Inh [15]: 0%
%Inh [16]: 38%
%Inh [17]: 72%
%Inh [18]: 0%
%Inh [19]: 29%
%Inh [20]: 6%

c1ccc(Oc2ccc(Nc3ccnc4cc(-c5ccc(CN6CCCCC6)o5)ccc34)cc2)nc1 [GW567143]
%Inh [1]: 74%
%Inh [2]: 79%
%Inh [3]: 24%
%Inh [4]: 0%
%Inh [5]: 0%
%Inh [6]: 8%
%Inh [7]: 0%
%Inh [8]: 0%
%Inh [9]: 4%
%Inh [10, 21]: 8%
%Inh [11]: 6%
%Inh [12]: 79%
%Inh [13]: 0%
%Inh [14]: 0%
%Inh [15]: 8%
%Inh [16]: 0%
%Inh [17]: 20%
%Inh [18]: 0%
%Inh [19]: 0%
%Inh [20]: 15%

Cc1ccc(C)c(NC(=O)Nc2ccc(C)c(-c3ccc(C(=O)Nc4ccncc4)cc3)c2)c1 [GSK1398473]
%Inh [1]: 25%
%Inh [2]: 0%
%Inh [3]: 0%
%Inh [4]: 0%
%Inh [5]: 0%
%Inh [6]: 9%
%Inh [7]: 0%
%Inh [8]: 0%
%Inh [9]: 0%
%Inh [10, 21]: 12%
%Inh [11]: 0%
%Inh [12]: 92.4%
%Inh [13]: 0%
%Inh [14]: 0%
%Inh [15]: 12%
%Inh [16]: 0%
%Inh [17]: 36%
%Inh [18]: 0%
%Inh [19]: 8%
%Inh [20]: 0%

Cc1cccc(Nc2nc(NCCN)ncc2C(N)=O)c1 [GSK1292139]
%Inh [1]: 48%
%Inh [2]: 65%
%Inh [3]: 41%
%Inh [4]: 0%
%Inh [5]: 0%
%Inh [6]: 0%
%Inh [7]: 15%
%Inh [8]: 0%
%Inh [9]: 6%
%Inh [10, 21]: 11%
%Inh [11]: 56%
%Inh [12]: 25%
%Inh [13]: 0%
%Inh [14]: 0%
%Inh [15]: 7%
%Inh [16]: 0%
%Inh [17]: 85%
%Inh [18]: 0%
%Inh [19]: 13%
%Inh [20]: 0%

O=C(Nc1n[nH]c2nc(-c3ccccc3)ccc12)C1CC1 [SB-708999]
%Inh [1]: 0%
%Inh [2]: 17%
%Inh [3]: 0%
%Inh [4]: 10%
%Inh [5]: 0%
%Inh [6]: 28%
%Inh [7]: 9%
%Inh [8]: 0%
%Inh [9]: 77%
%Inh ([10]; 1 µM): 12%
%Inh [11]: 0%
%Inh [12]: 7%
%Inh [13]: 0%
%Inh [14]: 29%
%Inh [15]: 0%
%Inh [16]: 8%
%Inh [17]: 54%
%Inh [18]: 0%
%Inh [19]: 4%
%Inh [20]: 6%

CC(C)(C)c1ccc(C(=O)Nc2cn3cc(-n4ccnc4)ccc3n2)cc1
%Inh [1]: 21%
%Inh [2]: 0%
%Inh [3]: 27%
%Inh [4]: 42%
%Inh [5]: 51%
%Inh [6]: 0%
%Inh [7]: 12%
%Inh [8]: 21%
%Inh [9]: 2%
%Inh [10, 21]: 14%
%Inh [11]: 7%
%Inh [12]: 18%
%Inh [13]: 32%
%Inh [14]: 28%
%Inh [15]: 12%
%Inh [16]: 21%
%Inh [17]: 0%
%Inh [18]: 0%
%Inh [19]: 0%
%Inh [20]: 0%
